Assay results as given in the supplement of paper PMC10849652.
Targets with a hit are over-represented here; the source holds about 7,900 in all. About 0.6% of all pairs of compound and target were hits. A number with no mark means an inactive call.

Legend:
Experiment in all cases: log2 fold change, soluble protein after heating vs DMSO (PISA); higher = thermal stabilisation; K562 cells, 10 uM, 30 min; active = over 0.2 and 3.5 SD of the protein, either way, in both replicates (recomputed)
[1] = target: ZEB2 (UniProt O60315)
Outline: (§1)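 Aliquots of K562 cells (2×10^6 cells/mL) treated with 10 μM compound for 30 min were heated for 3 min over 48°C-58°C. After pooling and extraction in PBS with 0.5% NP-40 at 4°C, soluble protein from a 21,000xg, 90 min spin was quantified by TMTpro 16plex LC-MS/MS with channel sums equalised. Thermal stability is expressed against control samples, from duplicates, as a log2 fold change.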

[2] = target: ZER1 (UniProt Q7Z7L7)
Outline: as §1

[3] = target: ZFAND5 (UniProt O76080)
Outline: as §1

[4] = target: ZFAND6 (UniProt Q6FIF0)
Outline: as §1

[5] = target: ZFP91 (UniProt Q96JP5)
Outline: as §1

[6] = target: ZFPL1 (UniProt O95159)
Outline: as §1

[7] = target: ZMAT2 (UniProt Q96NC0)
Outline: as §1

[8] = target: ZMYM1 (UniProt Q5SVZ6)
Outline: as §1

[9] = target: ZMYM3 (UniProt Q14202)
Outline: as §1

[10] = target: ZNF143 (UniProt P52747)
Outline: as §1

[11] = target: ZNF217 (UniProt O75362)
Outline: as §1

[12] = target: ZNF239 (UniProt Q16600)
Outline: as §1

[13] = target: ZNF277 (UniProt Q9NRM2)
Outline: as §1

[14] = target: ZNF511 isoform 1 (UniProt Q8NB15)
Outline: as §1

[15] = target: ZNF512 (UniProt Q96ME7)
Outline: as §1

[16] = target: ZNF579 (UniProt Q8NAF0)
Outline: as §1

[17] = target: ZNF609 (UniProt O15014)
Outline: as §1

[18] = target: ZNF622 (UniProt Q969S3)
Outline: as §1

[19] = target: ZRANB2 (UniProt O95218)
Outline: as §1

[20] = target: ZNF580 (UniProt Q9UK33)
Outline: as §1

ZNF512, sequence (Q96ME7 whole entry, looked up): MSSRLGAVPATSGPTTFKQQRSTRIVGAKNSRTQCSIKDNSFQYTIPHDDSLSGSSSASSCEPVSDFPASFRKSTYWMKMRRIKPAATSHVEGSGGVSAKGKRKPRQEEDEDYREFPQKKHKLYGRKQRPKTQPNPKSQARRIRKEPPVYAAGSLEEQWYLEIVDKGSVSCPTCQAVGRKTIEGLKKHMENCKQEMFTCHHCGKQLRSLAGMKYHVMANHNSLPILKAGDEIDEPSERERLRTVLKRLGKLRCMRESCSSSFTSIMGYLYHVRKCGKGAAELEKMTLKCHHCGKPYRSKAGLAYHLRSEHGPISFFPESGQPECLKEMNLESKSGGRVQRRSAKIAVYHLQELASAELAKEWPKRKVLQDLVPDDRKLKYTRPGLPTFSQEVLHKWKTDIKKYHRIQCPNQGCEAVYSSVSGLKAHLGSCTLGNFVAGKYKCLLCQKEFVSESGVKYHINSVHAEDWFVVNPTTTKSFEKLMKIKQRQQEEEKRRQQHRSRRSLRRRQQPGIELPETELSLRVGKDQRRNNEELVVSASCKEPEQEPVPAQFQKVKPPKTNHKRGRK
ZFAND6, sequence (Q6FIF0 whole entry, looked up): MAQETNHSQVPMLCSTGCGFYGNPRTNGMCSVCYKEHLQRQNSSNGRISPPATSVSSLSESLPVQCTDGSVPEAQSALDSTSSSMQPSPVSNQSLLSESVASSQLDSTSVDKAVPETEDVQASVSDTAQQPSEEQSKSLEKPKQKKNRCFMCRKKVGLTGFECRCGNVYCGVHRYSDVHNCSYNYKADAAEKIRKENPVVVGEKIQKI
ZNF580, sequence (Q9UK33 whole entry, looked up): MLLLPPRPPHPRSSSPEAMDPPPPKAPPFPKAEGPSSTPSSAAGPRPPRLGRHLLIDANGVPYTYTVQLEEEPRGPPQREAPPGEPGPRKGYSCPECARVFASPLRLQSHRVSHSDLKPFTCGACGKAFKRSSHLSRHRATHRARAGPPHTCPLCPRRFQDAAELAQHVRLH
ZNF277, sequence (Q9NRM2 whole entry, looked up): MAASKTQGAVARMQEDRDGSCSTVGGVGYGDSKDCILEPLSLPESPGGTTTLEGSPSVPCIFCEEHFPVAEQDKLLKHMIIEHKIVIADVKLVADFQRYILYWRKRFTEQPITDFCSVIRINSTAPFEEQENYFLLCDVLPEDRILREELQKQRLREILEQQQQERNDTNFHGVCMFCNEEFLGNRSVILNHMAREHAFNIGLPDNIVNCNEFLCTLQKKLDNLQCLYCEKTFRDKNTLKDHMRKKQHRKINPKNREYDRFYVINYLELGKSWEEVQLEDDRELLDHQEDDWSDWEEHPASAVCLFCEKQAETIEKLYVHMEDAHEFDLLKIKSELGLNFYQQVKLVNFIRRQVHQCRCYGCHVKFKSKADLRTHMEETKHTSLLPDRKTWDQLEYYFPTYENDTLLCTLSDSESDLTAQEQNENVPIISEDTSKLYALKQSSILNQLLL
ZMAT2, sequence (Q96NC0 whole entry, looked up): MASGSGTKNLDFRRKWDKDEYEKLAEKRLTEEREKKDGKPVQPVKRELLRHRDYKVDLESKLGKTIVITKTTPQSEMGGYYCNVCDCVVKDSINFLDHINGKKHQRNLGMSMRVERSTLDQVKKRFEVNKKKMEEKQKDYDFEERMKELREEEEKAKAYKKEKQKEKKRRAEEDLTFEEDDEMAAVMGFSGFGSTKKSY
ZNF622, sequence (Q969S3 whole entry, looked up): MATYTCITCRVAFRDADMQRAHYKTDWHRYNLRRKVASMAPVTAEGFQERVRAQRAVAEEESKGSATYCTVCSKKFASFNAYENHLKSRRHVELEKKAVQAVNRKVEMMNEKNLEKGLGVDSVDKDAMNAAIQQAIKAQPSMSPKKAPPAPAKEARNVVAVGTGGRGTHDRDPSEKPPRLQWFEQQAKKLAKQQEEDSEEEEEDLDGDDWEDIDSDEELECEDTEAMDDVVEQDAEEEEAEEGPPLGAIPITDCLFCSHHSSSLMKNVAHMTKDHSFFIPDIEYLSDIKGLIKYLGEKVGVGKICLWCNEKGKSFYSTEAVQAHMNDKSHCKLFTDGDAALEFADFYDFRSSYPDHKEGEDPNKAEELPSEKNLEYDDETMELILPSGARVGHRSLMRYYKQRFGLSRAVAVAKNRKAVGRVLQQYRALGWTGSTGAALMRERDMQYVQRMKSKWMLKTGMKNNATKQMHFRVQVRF
ZNF217, sequence (O75362 whole entry, looked up): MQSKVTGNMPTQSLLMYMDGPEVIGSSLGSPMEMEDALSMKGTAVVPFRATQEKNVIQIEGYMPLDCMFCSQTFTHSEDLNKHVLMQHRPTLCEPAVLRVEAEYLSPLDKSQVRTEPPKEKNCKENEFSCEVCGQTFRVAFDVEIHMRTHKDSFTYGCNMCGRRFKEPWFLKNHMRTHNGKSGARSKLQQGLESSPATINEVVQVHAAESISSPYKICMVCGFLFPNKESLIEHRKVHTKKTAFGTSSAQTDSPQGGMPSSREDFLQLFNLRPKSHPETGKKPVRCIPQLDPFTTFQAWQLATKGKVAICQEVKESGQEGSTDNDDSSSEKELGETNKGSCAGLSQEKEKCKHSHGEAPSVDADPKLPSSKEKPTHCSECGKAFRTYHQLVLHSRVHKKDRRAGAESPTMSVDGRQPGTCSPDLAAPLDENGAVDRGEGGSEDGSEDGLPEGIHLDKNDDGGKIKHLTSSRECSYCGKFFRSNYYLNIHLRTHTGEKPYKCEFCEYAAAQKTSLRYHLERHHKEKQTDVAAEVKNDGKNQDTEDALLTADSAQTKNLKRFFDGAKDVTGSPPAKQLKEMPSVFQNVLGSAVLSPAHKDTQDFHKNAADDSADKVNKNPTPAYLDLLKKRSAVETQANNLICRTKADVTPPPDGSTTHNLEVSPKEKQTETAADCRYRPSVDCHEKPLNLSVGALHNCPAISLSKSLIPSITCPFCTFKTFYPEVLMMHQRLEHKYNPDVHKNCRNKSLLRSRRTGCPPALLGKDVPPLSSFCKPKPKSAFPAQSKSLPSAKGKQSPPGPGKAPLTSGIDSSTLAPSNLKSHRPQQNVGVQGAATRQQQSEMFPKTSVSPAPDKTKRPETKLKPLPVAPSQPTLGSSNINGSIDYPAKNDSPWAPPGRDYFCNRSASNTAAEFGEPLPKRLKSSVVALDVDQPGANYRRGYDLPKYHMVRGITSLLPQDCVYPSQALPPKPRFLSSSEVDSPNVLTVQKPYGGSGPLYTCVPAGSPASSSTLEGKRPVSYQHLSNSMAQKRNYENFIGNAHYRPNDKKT
ZFP91, sequence (Q96JP5 whole entry, looked up): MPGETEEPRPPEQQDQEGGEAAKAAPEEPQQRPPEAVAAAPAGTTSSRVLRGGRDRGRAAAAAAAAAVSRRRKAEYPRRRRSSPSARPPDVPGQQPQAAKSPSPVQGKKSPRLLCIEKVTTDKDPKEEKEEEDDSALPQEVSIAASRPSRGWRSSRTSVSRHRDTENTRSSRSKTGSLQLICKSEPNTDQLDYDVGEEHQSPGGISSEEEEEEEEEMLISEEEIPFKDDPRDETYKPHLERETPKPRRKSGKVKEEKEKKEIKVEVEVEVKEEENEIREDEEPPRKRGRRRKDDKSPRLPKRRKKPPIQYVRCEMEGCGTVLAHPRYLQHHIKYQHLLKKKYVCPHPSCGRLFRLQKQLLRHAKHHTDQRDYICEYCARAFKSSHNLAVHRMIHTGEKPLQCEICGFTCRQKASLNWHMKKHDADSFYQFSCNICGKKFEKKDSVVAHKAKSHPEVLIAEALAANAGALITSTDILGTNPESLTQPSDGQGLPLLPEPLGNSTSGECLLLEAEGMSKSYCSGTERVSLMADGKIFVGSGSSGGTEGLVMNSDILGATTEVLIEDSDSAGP
ZNF579, sequence (Q8NAF0 whole entry, looked up): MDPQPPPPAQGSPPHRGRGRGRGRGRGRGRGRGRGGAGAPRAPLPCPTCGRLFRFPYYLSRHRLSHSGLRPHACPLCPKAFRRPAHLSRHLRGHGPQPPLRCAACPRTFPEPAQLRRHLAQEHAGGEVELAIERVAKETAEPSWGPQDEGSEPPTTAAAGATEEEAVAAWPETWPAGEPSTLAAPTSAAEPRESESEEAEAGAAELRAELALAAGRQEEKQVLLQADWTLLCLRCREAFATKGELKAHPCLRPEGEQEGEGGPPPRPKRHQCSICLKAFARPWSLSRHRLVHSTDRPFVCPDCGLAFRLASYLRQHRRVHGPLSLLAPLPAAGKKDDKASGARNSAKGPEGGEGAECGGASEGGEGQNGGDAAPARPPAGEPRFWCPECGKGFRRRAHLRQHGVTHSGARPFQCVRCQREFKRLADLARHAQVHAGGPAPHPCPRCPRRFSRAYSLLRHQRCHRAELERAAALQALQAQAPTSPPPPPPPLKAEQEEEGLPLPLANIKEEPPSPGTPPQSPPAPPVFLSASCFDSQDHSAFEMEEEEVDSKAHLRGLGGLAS
ZFPL1, sequence (O95159 whole entry, looked up): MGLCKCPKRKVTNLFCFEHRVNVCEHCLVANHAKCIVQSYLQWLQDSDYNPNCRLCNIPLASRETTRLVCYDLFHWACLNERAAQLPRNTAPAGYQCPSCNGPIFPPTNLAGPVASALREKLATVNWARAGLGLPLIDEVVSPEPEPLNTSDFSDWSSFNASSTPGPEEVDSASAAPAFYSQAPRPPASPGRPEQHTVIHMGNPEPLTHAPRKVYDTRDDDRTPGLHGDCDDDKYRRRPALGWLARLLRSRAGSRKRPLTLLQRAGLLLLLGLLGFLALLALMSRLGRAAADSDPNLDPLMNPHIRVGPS
ZRANB2, sequence (O95218 whole entry, looked up): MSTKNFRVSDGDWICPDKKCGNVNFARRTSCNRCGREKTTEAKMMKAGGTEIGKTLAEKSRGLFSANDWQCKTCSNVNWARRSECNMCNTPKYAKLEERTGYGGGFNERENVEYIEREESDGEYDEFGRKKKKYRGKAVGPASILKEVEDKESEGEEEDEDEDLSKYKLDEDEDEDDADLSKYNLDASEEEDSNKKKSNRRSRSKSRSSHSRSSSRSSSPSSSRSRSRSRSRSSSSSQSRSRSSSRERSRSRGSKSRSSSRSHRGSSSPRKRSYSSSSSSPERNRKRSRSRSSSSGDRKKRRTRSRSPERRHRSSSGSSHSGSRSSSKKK

Row | SMILES | log2 fold change [1] | log2 fold change [2] | log2 fold change [3] | log2 fold change [4] | log2 fold change [5] | log2 fold change [6] | log2 fold change [7] | log2 fold change [8] | log2 fold change [9] | log2 fold change [10] | log2 fold change [11] | log2 fold change [12] | log2 fold change [13] | log2 fold change [14] | log2 fold change [15] | log2 fold change [16] | log2 fold change [17] | log2 fold change [18] | log2 fold change [19] | log2 fold change [20]
1 | FC(F)(F)c1ccc(/C=C/c2nc(COc3ccc(CCCCn4ccnn4)cc3)co2)cc1 [mubritinib] | -0.114 | 0.044 | 0.099 | 0.017 | -0.076 | -0.007 | 0.049 | -0.081 | -0.072 | 0.094 | 0.08 | -0.483 | 0.192 | -0.06 | -0.122 | 0.031 | 0.019 | 0.004 | -0.02 | –
2 | O=C(Nc1cccc(Nc2ncc(Br)c(NCCc3cnc[nH]3)n2)c1)N1CCCC1 | -0.106 | -0.015 | 0.01 | -0.058 | 0.004 | -0.047 | 0.017 | -0.136 | -0.042 | -0.058 | 0.01 | 0.001 | 0.034 | 0.072 | – | -0.377 (active) | -0.035 | 0.022 | -0.007 | 0.062
3 | Cc1nc(Nc2n[nH]c3c2CN(C(=O)N[C@H](CN(C)C)c2ccccc2)C3(C)C)c2sccc2n1 | -0.149 | -0.141 | 0.038 | 0.028 | -0.059 | -0.034 | 0.07 | -0.063 | -0.01 | -0.047 | -0.055 | -0.012 | 0.231 | 0.005 | 0.187 | -0.115 | -0.018 | 0.091 | -0.032 | –
4 | CC[C@H](C)n1cc(C)c2c(C(=O)NCc3c(C)cc(C)[nH]c3=O)cc(-c3ccc(N4CCNCC4)nc3)cc21 | 0.173 | 0.064 | -0.045 | -0.05 | 0.04 | -0.013 | -0.073 | -0.016 | 0.055 | 0.068 | 0.045 | -0.096 | 0.02 | -0.058 | -0.002 | 0.167 | 0.076 | -0.012 | 0 | –
5 | COc1cccc2cc(-c3nc([C@H]4CC[C@H](C(=O)O)CC4)n4ncnc(N)c34)[nH]c12 | 0.051 | 0.067 | 0.129 | 0.046 | -0.042 | -0.039 | 0.071 | -0.128 | 0.001 | 0.05 | 0.043 | 0.548 | -0.24 | 0.099 | -0.041 | -0.078 | -0.028 | 0.01 | -0.01 | –
6 | Cc1cn(-c2cc(NC(=O)c3ccc(C)c(Nc4nccc(-c5cccnc5)n4)c3)cc(C(F)(F)F)c2)cn1 [nilotinib] | 0.025 | 0.098 | 0.098 | 0.014 | 0.023 | -0.047 | 0.012 | -0.009 | 0.041 | -0.105 | -0.082 | -0.022 | -0.207 | -0.17 | -0.031 | 0.105 | 0.03 | 0.046 | 0.052 | –
7 | Fc1ccc(Cl)cc1-c1nc(Nc2ccncc2)c2nccnc2n1 | -0.099 | -0.022 | 0.003 | -0.05 | 0.007 | 0.101 | 0.018 | -0.057 | -0.012 | -0.058 | 0.168 | -0.333 | -0.765 (active) | -0.03 | 0.086 | -0.002 | -0.302 | 0.038 | 0.041 | –
8 | CNC(=O)c1ccc(Nc2ncc(C(F)(F)F)c(NCc3nccnc3N(C)S(C)(=O)=O)n2)cc1 [defactinib] | 0.019 | 0.027 | 0.085 | -0.045 | 0.054 | -0.083 | -0.014 | 0.558 (active) | -0.013 | -0.171 | -0.145 | -0.014 | 0.161 | -0.128 | – | 0.019 | -0.046 | 0.057 | -0.046 | -0.099
9 | Cc1ccc(Sc2cncc3sc(C(N)=O)cc23)cc1 | -0.012 | -0.085 | -0.047 | -0.01 | -0.025 | 0.008 | 0.113 | 0.061 | -0.07 | -0.042 | -0.107 | 0.019 | -0.032 | 0.018 | – | -0.07 | -0.045 | -0.022 | -0.04 | 0.16
10 | NC1(c2ccc(-c3nc4ccn5c(=O)[nH]nc5c4cc3-c3ccccc3)cc2)CCC1 | -0.127 | 0 | 0.019 | 0.056 | 0.144 | 0.058 | 0.043 | 0.215 | -0.036 | -0.023 | -0.045 | -0.253 | 0.107 | -0.039 | 0.151 | -0.061 | 0.018 | -0.019 | 0.046 | –
11 | CC[C@H](C)[C@H](NC(=O)[C@H]([C@@H](C)CC)N(C)C(C)=O)C(=O)N[C@H](C(=O)N[C@@H](CC(C)C)C(=O)[C@@]1(C)CO1)[C@@H](C)O [epoxomicin] | -0.026 | 0.048 | 0.345 (active) | 0.051 | -0.045 | 0.134 | 0.103 | -0.05 | -0.033 | 0.026 | 0.075 | -0.051 | -0.06 | -0.045 | 0.085 | -0.024 | -0.271 | 0.056 | -0.016 | –
12 | CN1CCc2c(c3ccccc3n2Cc2ccc(C(=O)NO)cc2)C1 [Tubastatin A] | 0.181 | 0.048 | 0.285 (active) | 0.144 | 0.077 | -0.025 | 0.057 | 0.071 | -0.028 | -0.031 | -0.086 | 0.091 | 0.275 | -0.089 | – | 0.095 | -0.126 | 0.018 | -0.032 | -0.08
13 | CCCc1cc(C)[nH]c(=O)c1CNC(=O)c1cc(-c2ccnc(N3CCN(C)CC3)c2)cc2c1cnn2C(C)C | -0.067 | -0.125 | -0.038 | -0.051 | 0.074 | -0.05 | -0.044 | -0.017 | 0.067 | -0.006 | 0.003 | -0.662 (active) | 0.154 | 0.08 | 0.363 | 0.058 | -0.003 | -0.01 | 0.028 | –
14 | CCCCN(Cc1ccc(C(=O)NO)cc1)C(=O)Nc1ccccc1 [Nexturastat A] | 0.047 | 0.012 | 0.371 (active) | 0.027 | 0.079 | -0.064 | -0.011 | 0.059 | 0.07 | 0.19 | 0.006 | 0.441 | 0.276 | -0.074 | -0.038 | 0.004 | 0.475 (active) | -0.086 | -0.057 | –
15 | CC1=C(C(=O)Nc2cc3cn[nH]c3cc2F)C(c2ccc(C(F)(F)F)cc2)CC(=O)N1 (stereo not given) | -0.076 | -0.112 | 0.058 | -0.013 | 0.058 | 0.041 | 0.026 | 0.088 | 0.062 | 0.033 | -0.033 | 0.283 | -0.009 | -0.006 | -0.261 | -0.003 | -0.117 | -0.083 | 0.025 | –
